Reference: ChEMBL document CHEMBL1961873, “Compounds: GSK PKIS; Assays: Nanosyn kinase panel” (2012)

Tests used:
[1] = target: Dual specificity protein kinase CLK3 (Homo sapiens) (UniProt P49761); settings: at 1 µM;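 further: each value is the mean inhibition of CLK3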
[2] = target: Dual specificity tyrosine-phosphorylation-regulated kinase 1A (Homo sapiens) (UniProt Q13627); settings: at 0.1 µM
[3] = target: Dual specificity tyrosine-phosphorylation-regulated kinase 1A (Homo sapiens) (UniProt Q13627); settings: at 1 µM
[4] = target: Dual specificity tyrosine-phosphorylation-regulated kinase 1B (Homo sapiens) (UniProt Q9Y463); settings: at 0.1 µM
Dual specificity tyrosine-phosphorylation-regulated kinase 1B (Homo sapiens), sequence (Q9Y463 whole entry, looked up): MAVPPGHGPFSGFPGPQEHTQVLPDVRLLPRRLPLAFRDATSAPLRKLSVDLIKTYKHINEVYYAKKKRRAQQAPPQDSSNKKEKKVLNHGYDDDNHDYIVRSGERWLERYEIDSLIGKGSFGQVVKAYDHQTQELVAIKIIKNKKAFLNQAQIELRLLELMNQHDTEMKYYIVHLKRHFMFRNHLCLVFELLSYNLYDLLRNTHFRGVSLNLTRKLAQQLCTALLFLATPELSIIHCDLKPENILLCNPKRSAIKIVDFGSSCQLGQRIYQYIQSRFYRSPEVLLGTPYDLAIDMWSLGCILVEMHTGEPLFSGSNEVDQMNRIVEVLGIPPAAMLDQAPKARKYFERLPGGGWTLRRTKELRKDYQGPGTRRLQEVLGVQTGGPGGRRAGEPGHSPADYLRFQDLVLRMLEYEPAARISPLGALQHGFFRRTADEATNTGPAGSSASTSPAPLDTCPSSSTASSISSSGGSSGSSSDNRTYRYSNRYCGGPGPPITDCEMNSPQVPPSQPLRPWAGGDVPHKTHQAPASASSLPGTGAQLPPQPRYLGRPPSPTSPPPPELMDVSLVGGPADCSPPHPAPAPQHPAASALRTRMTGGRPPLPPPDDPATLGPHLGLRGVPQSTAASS

[5] = target: Dual specificity tyrosine-phosphorylation-regulated kinase 1B (Homo sapiens) (UniProt Q9Y463); settings: at 1 µM
[6] = target: T1, Dual specificity tyrosine-phosphorylation-regulated kinase 2 (Homo sapiens) (UniProt Q92630); settings: at 0.1 µM
T1 sequence (whole entry): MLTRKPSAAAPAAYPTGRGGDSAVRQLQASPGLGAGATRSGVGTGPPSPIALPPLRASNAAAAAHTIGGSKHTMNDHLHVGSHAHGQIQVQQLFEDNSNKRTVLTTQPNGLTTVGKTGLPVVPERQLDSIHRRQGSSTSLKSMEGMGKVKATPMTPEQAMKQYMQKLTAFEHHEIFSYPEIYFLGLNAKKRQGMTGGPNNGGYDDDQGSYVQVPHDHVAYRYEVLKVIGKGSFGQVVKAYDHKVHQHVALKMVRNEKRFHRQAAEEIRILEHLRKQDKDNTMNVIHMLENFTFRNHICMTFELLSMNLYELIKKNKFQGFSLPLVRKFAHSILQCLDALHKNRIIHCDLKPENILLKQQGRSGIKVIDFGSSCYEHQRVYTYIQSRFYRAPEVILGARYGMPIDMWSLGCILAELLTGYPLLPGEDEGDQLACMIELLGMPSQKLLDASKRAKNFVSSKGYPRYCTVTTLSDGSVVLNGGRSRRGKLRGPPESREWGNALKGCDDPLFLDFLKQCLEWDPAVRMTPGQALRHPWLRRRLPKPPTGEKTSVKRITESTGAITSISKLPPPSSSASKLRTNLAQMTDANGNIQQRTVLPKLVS

[7] = target: T1, Dual specificity tyrosine-phosphorylation-regulated kinase 2 (Homo sapiens); settings: at 1 µM
[8] = target: Glycogen synthase kinase-3 alpha (Homo sapiens) (UniProt P49840); settings: at 0.1 µM
Glycogen synthase kinase-3 alpha (Homo sapiens), sequence (P49840 2-483 limits assumed): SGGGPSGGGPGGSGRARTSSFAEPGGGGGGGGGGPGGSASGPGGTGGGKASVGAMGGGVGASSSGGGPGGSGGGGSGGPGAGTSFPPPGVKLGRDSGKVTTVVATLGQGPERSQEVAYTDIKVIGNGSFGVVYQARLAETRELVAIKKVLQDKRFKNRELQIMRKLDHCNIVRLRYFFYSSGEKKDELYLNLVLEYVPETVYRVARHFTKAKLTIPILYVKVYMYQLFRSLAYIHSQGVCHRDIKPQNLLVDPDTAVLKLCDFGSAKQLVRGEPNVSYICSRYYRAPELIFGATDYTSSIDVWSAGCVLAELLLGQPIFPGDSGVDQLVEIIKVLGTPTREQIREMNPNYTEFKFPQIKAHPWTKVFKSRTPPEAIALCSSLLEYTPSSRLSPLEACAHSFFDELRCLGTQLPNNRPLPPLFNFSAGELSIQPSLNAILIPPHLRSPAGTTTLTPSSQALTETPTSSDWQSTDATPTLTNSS

[9] = target: Glycogen synthase kinase-3 alpha (Homo sapiens) (UniProt P49840); settings: at 1 µM
[10] = target: Homeodomain-interacting protein kinase 1 (Homo sapiens) (UniProt Q86Z02); settings: at 0.1 µM
Homeodomain-interacting protein kinase 1 (Homo sapiens), sequence (Q86Z02 whole entry, looked up): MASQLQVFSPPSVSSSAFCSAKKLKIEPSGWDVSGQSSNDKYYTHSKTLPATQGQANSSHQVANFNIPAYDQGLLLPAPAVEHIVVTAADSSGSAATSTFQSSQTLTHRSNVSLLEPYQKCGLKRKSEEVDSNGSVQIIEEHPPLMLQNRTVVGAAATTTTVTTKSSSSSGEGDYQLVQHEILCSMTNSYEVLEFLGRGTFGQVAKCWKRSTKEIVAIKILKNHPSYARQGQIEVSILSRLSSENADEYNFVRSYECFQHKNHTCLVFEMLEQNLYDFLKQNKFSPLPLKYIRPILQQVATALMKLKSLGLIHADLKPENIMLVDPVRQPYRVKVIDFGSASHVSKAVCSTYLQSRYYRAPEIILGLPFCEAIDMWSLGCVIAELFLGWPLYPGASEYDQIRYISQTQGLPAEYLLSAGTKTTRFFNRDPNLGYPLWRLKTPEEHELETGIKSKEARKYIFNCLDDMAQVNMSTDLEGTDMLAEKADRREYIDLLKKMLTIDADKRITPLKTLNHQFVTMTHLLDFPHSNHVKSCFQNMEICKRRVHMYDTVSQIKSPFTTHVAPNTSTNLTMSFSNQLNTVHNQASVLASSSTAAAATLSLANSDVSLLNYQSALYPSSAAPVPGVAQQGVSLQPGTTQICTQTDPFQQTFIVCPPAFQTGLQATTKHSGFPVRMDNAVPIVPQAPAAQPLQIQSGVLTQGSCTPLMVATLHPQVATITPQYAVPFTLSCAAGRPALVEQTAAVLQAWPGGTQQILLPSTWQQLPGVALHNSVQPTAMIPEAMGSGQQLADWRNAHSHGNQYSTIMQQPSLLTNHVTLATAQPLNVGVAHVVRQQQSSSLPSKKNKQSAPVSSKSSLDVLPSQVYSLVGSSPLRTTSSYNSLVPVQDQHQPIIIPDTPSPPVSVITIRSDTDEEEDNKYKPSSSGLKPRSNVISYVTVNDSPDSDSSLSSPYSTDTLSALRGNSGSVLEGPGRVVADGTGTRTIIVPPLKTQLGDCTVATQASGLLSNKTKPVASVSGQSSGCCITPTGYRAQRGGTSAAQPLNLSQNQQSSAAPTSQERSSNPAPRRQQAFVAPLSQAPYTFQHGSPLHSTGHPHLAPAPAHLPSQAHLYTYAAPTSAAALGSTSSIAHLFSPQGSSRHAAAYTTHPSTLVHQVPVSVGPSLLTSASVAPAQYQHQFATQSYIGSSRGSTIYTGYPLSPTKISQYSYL

[11] = target: Homeodomain-interacting protein kinase 1 (Homo sapiens) (UniProt Q86Z02); settings: at 1 µM
[12] = target: T2, Homeodomain-interacting protein kinase 4 (Homo sapiens) (UniProt Q8NE63); settings: at 0.1 µM
T2 sequence (whole entry): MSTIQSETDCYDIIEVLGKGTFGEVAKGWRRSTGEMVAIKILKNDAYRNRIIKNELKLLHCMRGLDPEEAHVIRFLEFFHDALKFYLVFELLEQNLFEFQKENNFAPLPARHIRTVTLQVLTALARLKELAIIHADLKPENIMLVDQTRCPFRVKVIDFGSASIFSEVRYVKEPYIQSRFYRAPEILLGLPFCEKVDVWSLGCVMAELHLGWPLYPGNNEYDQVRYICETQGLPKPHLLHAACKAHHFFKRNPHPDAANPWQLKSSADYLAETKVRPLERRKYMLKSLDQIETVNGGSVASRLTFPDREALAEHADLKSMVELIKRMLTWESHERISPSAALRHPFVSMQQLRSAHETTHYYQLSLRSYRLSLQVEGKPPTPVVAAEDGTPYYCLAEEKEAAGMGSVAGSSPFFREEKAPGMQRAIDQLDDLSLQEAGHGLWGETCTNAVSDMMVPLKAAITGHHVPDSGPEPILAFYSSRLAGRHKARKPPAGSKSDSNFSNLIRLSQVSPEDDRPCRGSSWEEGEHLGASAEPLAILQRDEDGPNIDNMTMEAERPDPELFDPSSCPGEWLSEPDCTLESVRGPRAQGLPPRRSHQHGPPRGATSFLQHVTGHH

[13] = target: T2, Homeodomain-interacting protein kinase 4 (Homo sapiens); settings: at 1 µM
[14] = target: Mitogen-activated protein kinase 9 (Homo sapiens) (UniProt P45984); settings: at 0.1 µM
Mitogen-activated protein kinase 9 (Homo sapiens), sequence (P45984 whole entry, looked up): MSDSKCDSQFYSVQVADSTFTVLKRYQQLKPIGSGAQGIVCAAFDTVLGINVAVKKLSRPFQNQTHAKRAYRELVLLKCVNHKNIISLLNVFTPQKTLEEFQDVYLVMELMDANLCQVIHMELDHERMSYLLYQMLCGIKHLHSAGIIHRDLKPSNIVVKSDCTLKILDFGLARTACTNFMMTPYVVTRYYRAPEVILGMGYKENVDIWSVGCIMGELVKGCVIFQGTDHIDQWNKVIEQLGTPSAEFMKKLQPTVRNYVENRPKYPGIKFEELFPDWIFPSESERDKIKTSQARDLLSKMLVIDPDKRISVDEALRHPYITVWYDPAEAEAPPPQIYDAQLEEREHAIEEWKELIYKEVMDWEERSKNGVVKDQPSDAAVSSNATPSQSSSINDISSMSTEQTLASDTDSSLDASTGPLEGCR

[15] = target: Mitogen-activated protein kinase 9 (Homo sapiens) (UniProt P45984); settings: at 1 µM
[16] = target: Mitogen-activated protein kinase 1 (Homo sapiens) (UniProt P28482); settings: at 0.1 µM
Mitogen-activated protein kinase 1 (Homo sapiens), sequence (P28482 whole entry): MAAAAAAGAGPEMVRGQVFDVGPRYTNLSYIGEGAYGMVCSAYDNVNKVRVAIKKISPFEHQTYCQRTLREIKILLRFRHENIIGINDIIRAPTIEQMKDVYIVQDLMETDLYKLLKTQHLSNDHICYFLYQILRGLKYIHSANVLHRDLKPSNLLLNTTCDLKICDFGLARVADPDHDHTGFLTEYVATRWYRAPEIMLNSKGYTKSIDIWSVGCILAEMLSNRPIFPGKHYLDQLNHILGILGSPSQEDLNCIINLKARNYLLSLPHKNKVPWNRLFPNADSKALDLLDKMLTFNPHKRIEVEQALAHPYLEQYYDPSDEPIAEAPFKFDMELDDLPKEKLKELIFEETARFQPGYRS

[17] = target: Mitogen-activated protein kinase 1 (Homo sapiens) (UniProt P28482); settings: at 1 µM
[18] = target: Mitogen-activated protein kinase 3 (Homo sapiens) (UniProt P27361); settings: at 0.1 µM;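 further: each value is a mean inhibition figure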
Mitogen-activated protein kinase 3 (Homo sapiens), sequence (P27361 whole entry): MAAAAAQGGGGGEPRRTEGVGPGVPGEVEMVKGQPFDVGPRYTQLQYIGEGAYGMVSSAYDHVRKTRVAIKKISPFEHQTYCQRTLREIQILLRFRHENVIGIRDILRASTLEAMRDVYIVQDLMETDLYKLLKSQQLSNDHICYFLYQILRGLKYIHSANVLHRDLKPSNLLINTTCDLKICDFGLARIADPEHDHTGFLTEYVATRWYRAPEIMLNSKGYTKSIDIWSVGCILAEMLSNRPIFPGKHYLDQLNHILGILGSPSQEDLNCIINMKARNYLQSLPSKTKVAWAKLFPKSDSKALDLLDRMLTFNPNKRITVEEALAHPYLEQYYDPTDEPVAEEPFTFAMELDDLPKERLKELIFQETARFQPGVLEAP

[19] = target: Glycogen synthase kinase-3 beta (Homo sapiens) (UniProt P49841); settings: at 0.1 µM
Glycogen synthase kinase-3 beta (Homo sapiens), sequence (P49841 whole entry, looked up): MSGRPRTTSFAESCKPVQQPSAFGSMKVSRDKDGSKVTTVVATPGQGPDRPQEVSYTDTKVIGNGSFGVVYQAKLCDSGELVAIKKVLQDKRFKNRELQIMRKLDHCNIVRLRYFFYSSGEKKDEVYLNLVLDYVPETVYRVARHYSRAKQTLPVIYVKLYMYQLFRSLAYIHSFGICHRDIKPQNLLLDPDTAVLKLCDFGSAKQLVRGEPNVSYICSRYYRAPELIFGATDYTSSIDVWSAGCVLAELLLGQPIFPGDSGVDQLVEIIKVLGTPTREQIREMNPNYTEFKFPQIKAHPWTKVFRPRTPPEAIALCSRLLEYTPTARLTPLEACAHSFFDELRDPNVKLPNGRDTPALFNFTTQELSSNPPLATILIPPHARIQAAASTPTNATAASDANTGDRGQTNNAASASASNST

[20] = target: Glycogen synthase kinase-3 beta (Homo sapiens) (UniProt P49841); settings: at 1 µM

Dual specificity protein kinase CLK3 (Homo sapiens), sequence (P49761 whole entry, looked up): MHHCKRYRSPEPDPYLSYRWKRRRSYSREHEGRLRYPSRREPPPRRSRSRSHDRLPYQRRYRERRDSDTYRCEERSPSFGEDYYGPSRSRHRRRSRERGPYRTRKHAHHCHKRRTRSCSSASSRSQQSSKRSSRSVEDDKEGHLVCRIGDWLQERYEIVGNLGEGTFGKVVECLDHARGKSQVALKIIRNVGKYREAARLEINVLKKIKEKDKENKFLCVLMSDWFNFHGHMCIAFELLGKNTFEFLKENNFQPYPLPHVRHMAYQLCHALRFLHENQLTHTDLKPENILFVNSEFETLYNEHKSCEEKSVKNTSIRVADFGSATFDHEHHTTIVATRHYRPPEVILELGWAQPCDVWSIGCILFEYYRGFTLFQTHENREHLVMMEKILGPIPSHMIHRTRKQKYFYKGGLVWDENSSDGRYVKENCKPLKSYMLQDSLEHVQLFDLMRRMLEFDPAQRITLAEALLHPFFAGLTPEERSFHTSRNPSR

| SMILES | inhibition [1] [%] | inhibition [2] [%] | inhibition [3] [%] | inhibition [4] [%] | inhibition [5] [%] | inhibition [6] [%] | inhibition [7] [%] | inhibition [8] [%] | inhibition [9] [%] | inhibition [10] [%] | inhibition [11] [%] | inhibition [12] [%] | inhibition [13] [%] | inhibition [14] [%] | inhibition [15] [%] | inhibition [16] [%] | inhibition [17] [%] | inhibition [18] [%] | inhibition [19] [%] | inhibition [20] [%] |
| --- | --- | --- | --- | --- | --- | --- | --- | --- | --- | --- | --- | --- | --- | --- | --- | --- | --- | --- | --- | --- |
| COc1ccc(-c2ccc3c(NC(=O)C4CC4)n[nH]c3n2)cc1 | 2.15 | 0.91 | 1.49 | -0.93 | 0.04 | 1.19 | 2.63 | 3.01 | 8.2 | 1.57 | 2.49 | 0.72 | 0.93 | 3.56 | 1.85 | 2.19 | 3.67 | 4.98 | – | – |
| NC(=O)c1ccc(Oc2nccc(-c3c(-c4ccc(F)cc4)ncn3C3CCNCC3)n2)cc1 | 1.67 | 3.41 | 5.23 | 0.33 | -0.41 | 4.43 | 9.4 | 2.18 | 3.39 | 0.03 | 2.53 | 0.33 | 0.25 | – | – | 5.21 | 6.64 | 3.78 | 2.57 | 3.17 |
| CCC(=O)Nc1ccc(C)c(-c2ccc(C(=O)NCC3CC3)cc2)c1 | -0.21 | 1.98 | 3.18 | -0.71 | 0.18 | 3.11 | 2.91 | 1.84 | 3.42 | -3.16 | -2.43 | 0.11 | 0.55 | 2.92 | 4.2 | 4.32 | 4.25 | 2.94 | 0.54 | 2.31 |
| CN(c1ccc(NC(=O)Nc2c(Cl)cccc2Cl)cc1)c1ccnc(Nc2cccc(CS(C)(=O)=O)c2)n1 | 1.23 | -0.53 | 0.63 | -0.2 | 1.52 | 2.28 | 1.29 | 4.09 | 10 | 2.01 | 5.39 | 7.1 | 18.4 | 5.56 | 8.85 | 3.03 | 2.83 | 2.56 | 4.11 | 9.63 |
| NC(=O)Cc1ccccc1Oc1nccc(-c2c(-c3ccc(F)cc3)ncn2C2CCNCC2)n1 | 1.79 | 4.01 | 5.44 | 2.79 | 3.43 | 2.28 | 3.74 | 1.87 | 3.05 | 0.04 | -0.28 | 1.66 | 3.18 | – | – | 0.51 | 4.48 | 1.47 | -0.25 | 1.98 |
| COc1ccc(C2=C(N3CCc4ccccc43)C(=O)NC2=O)cc1 | 4.16 | 4.7 | 13 | 1.97 | 8.53 | 3.77 | 5.13 | 11.5 | 42.9 | 4.48 | 8.68 | 3.35 | 4.04 | 3.78 | 7.16 | -0.01 | 5.89 | 4.13 | – | – |
| c1ccc(-c2n[nH]cc2-c2ccnc(-c3ccc(OCCN4CCOCC4)cc3)c2)nc1 | 0.55 | 4.43 | 5.39 | 7.33 | 6.5 | -0.9 | -1.36 | 5.19 | 4.57 | 0.91 | 2.07 | 3.43 | 5.51 | 0.62 | 5.45 | -2.8 | -3.16 | -0.63 | 4.18 | 5.85 |
| Nc1nccc(-c2c(-c3ccc(F)cc3)ncn2C2CCC(O)CC2)n1 (stereo not given) | 3.28 | 2.86 | 5.97 | 3.71 | 5.6 | -1.97 | -2.78 | 0.95 | 5.67 | 2.2 | 4 | 1.22 | 3.26 | 9.42 | 53.3 | – | -2.72 | -0.59 | 1.63 | 14.1 |
| NC(=O)c1cc(-c2ccc(F)cc2)cc(-c2ccncc2)c1N | 0.95 | 1.07 | 3.02 | -0.78 | -1.19 | 3.58 | 5.04 | 1.24 | 1.03 | 1.44 | 0.21 | -0.23 | 2.98 | 3.69 | 2.06 | 4.92 | 5.18 | 3.25 | 0.05 | 1.12 |
| NS(=O)(=O)c1ccc(N/N=C2\C(=O)Nc3ccc(C(=O)NCCCn4ccnc4)cc32)cc1 | 8.02 | 7.66 | 15.9 | 4.25 | 15.6 | 4.62 | 16.2 | 40.6 | 76 | 4.8 | 34.3 | 3.92 | 17.6 | 6.1 | 10.9 | 9.89 | 38.5 | 5.16 | 39.7 | 77.7 |
| N#Cc1ccc(Oc2nccc(-c3c(-c4ccc(F)cc4)ncn3C3CCNCC3)n2)cc1 | -0.16 | 2.5 | 3.49 | -2.39 | -1.58 | 2.92 | 2.24 | 1.66 | 2.69 | -4.47 | -6.22 | -0.7 | -0.61 | – | – | 4.87 | 6.51 | 6.9 | 0.3 | 1.96 |
| O=C1NC(=O)C(c2cccc(Cl)c2)=C1Nc1ccc(Cl)c(C(=O)O)c1 | 2.4 | 1.22 | 5.02 | -0.3 | 1.57 | 1.93 | 2.84 | 32.8 | 77.5 | 2.03 | 1.77 | 1.36 | 0.39 | 1.14 | 3.47 | 11 | 5.36 | 5.36 | – | – |
| O=C1Nc2ccccc2/C1=C/Nc1ccc(-n2cncn2)cc1 | 1.52 | 6.54 | 14.3 | 3.43 | 11.6 | 3.46 | 6.8 | 17.3 | 28.2 | 2.9 | 5.5 | 0.86 | 3.17 | 5.47 | 12.1 | 6.04 | 6.4 | 93.3 | 15.3 | 25.4 |
| Fc1ccc(-c2ncn(C3CCNCC3)c2-c2ccnc(Oc3ccc(Oc4ccccc4)cc3)n2)cc1 | 1.21 | 2.96 | 3.95 | -0.87 | 0.42 | 4.61 | 7.67 | 2.97 | 2.77 | -1.61 | 2.08 | -0.8 | 0.79 | – | – | 5.58 | 9.79 | 3.67 | 2.21 | 3.65 |
